Active and inactive are the calls of the source. How the source made its calls: active means hit-call score of the fitted dose curve at least 0.9, where 1 is the maximum; inactive means score below 0.9.
Assays:
Conditions in all cases: mRNA level, 48 h; actives raise or lower the signal
[1] = read-out: Cytochrome P450 4A22 (Homo sapiens) (UniProt Q5TCH4); test: LTEA_HepaRG_CYP4A22: Life Technologies and Expression Analysis (LTEA) Assay for Cytochrome P450 4A22 (CYP4A22) using HepaRG (AID 2283495)
Procedure, shortened: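 Gene expression measured by qRT-PCR against three housekeeping genes (ACTB, GAPDH, POLR2A), with gain or loss fitted relative to 0.5% DMSO vehicle. HepaRG cultures received 48 h chemical treatment, top concentration 100 uM, half-log steps, duplicate wells.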

[2] = read-out: Cytochrome P450 7A1 (Homo sapiens) (UniProt P22680); test: LTEA_HepaRG_CYP7A1: Life Technologies and Expression Analysis (LTEA) Assay for Cytochrome P450 7A1 (CYP7A1) using HepaRG (AID 2283496)
Procedure, shortened: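 Using 0.5% DMSO as vehicle and baseline, chemicals were tested in duplicate over an 8-point range from 100 uM on HepaRG cells for 48 h; qRT-PCR signals were normalised to ACTB, GAPDH and POLR2A.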

[3] = read-out: Glutathione S-Transferase (GSTA2), GSTA2 (gene 2939); test: LTEA_HepaRG_GSTA2: Life Technologies and Expression Analysis (LTEA) Assay for Glutathione S-Transferase (GSTA2) using HepaRG (AID 2283497)
Procedure, shortened: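 qRT-PCR readout of GSTA2 transcript, normalized to three housekeeping genes, fitted bidirectionally against 0.5% DMSO baseline. Differentiated HepaRG cells received compound for 48 h at 8 concentrations (top 100 uM, half-log steps).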

[4] = read-out: Glutamate-cysteine ligase catalytic (GCLC), GCLC (gene 2729); test: LTEA_HepaRG_GCLC: Life Technologies and Expression Analysis (LTEA) Assay for Glutamate-cysteine ligase catalytic (GCLC) using HepaRG (AID 2283498)
Procedure, shortened: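 HepaRG, 48 h exposure, 8-pt half-log series from 100 uM, 0.5% DMSO vehicle; TaqMan qRT-PCR for GCLC mRNA, housekeeping-normalized; bidirectional curve fit vs DMSO baseline.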

[5] = read-out: growth arrest and DNA damage 45 (GADD45G), GADD45G (gene 10912); test: LTEA_HepaRG_GADD45G: Life Technologies and Expression Analysis (LTEA) Assay for growth arrest and DNA damage 45 (GADD45G) using HepaRG (AID 2283499)
Procedure, shortened: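 GADD45G transcript level by qRT-PCR (housekeeping-normalized: ACTB, GAPDH, POLR2A) after 48 h chemical treatment of a single HepaRG lot in serum-free induction medium; eight-point half-log series up to 100 uM in 0.5% DMSO, duplicates, up- or down-regulation scored.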

[6] = read-out: Glutamate-cysteine ligase regulatory (GCLM), GCLM (gene 2730); test: LTEA_HepaRG_GCLM: Life Technologies and Expression Analysis (LTEA) Assay for Glutamate-cysteine ligase regulatory (GCLM) using HepaRG (AID 2283500)
Procedure, shortened: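 In this multiplexed HepaRG gene-expression assay, GCLM mRNA change after 48 h treatment (8 concentrations, max 100 uM) was scored against DMSO by bidirectional curve fitting.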

[7] = read-out: Glutathione S-transferase M3 (GSTM3), GSTM3 (gene 2947); test: LTEA_HepaRG_GSTM3: Life Technologies and Expression Analysis (LTEA) Assay for Glutathione S-transferase M3 (GSTM3) using HepaRG (AID 2283501)
Procedure, shortened: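 GSTM3 transcript levels came from Fluidigm TaqMan qRT-PCR normalized to three housekeeping genes, fitted in both directions against DMSO. HepaRG cultures received chemicals for 48 h in serum-free induction medium (0.5% DMSO), 8 half-log concentrations up to 100 uM, duplicate.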

[8] = read-out: Heat shock 70 kDa protein 1 (HSPA1A), gene 3303; test: LTEA_HepaRG_HSPA1A: Life Technologies and Expression Analysis (LTEA) Assay for Heat shock 70 kDa protein 1 (HSPA1A) using HepaRG (AID 2283502)
Procedure, shortened: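 An oxidative-stress marker readout: HepaRG cells treated 48 h in duplicate with an eight-point series (highest 100 uM) had HSPA1A mRNA quantified by TaqMan qRT-PCR. Activity was fitted in both directions using 0.5% DMSO as baseline.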

[9] = read-out: Hypoxia-inducible factor 1-alpha (Homo sapiens) (UniProt Q16665); test: LTEA_HepaRG_HIF1A: Life Technologies and Expression Analysis (LTEA) Assay for Hypoxia-inducible factor 1 (HIF1A) Trancription factor using HepaRG (AID 2283503)
Procedure, shortened: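 Gain- or loss-of-signal HIF1A mRNA changes are fitted against a DMSO baseline. HepaRG cultures receive eight concentrations, highest 100 uM, for 48 h in serum-free induction medium with 0.5% DMSO.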

[10] = read-out: 3-Hydroxy-3-Methylglutaryl-CoA Synthase 2 (HMGCS2), HMGCS2 (gene 3158); test: LTEA_HepaRG_HMGCS2: Life Technologies and Expression Analysis (LTEA) Assay for 3-Hydroxy-3-Methylglutaryl-CoA Synthase 2 (HMGCS2) using HepaRG (AID 2283504)
Procedure, shortened: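 Readout is HMGCS2 transcript by qRT-PCR, housekeeping-normalised (ACTB/GAPDH/POLR2A) and fitted bidirectionally against 0.5% DMSO. Differentiated HepaRG cells received chemicals 48 h, duplicate wells, eight half-log concentrations topping at 100 uM.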

HGF (gene 3082) = test: LTEA_HepaRG_HGF: Life Technologies and Expression Analysis (LTEA) Assay for Hepatocyte Growth Facto (HGF) using HepaRG (AID 2283505)
Procedure, shortened: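 HGF transcript was quantified by TaqMan qRT-PCR against three housekeeping genes after 48 h treatment of HepaRG cells. Exposure ran in duplicate over eight half-log steps topping at 100 uM in 0.5% DMSO vehicle.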

[11] = read-out: Insulin Like Growth Factor 1 (IGF1), IGF1 (gene 3479); test: LTEA_HepaRG_IGF1: Life Technologies and Expression Analysis (LTEA) Assay for Insulin Like Growth Factor 1 (IGF1) using HepaRG (AID 2283506)
Procedure, shortened: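 Endpoint: IGF1 mRNA change by qRT-PCR, housekeeping-normalized, fitted bidirectionally relative to 0.5% DMSO vehicle. Human HepaRG cells were treated 48 h in serum-free induction medium, eight half-log concentrations topping at 100 uM.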

[12] = read-out: Intercellular Adhesion Molecule 1 (ICAM1), ICAM1 (gene 3383); test: LTEA_HepaRG_ICAM1: Life Technologies and Expression Analysis (LTEA) Assay for Intercellular Adhesion Molecule 1 (ICAM1) using HepaRG (AID 2283507)
Procedure, shortened: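 ICAM1 transcript levels measured by qRT-PCR, normalized to three housekeeping genes (ACTB, GAPDH, POLR2A), after 48 h chemical exposure of HepaRG cells. Duplicate eight-point half-log series from 100 uM in 0.5% DMSO; gain or loss fitted against vehicle.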

[13] = read-out: Insulin-like growth factor-binding protein 1 (IGFBP1), IGFBP1 (gene 3484); test: LTEA_HepaRG_IGFBP1: Life Technologies and Expression Analysis (LTEA) Assay for Insulin-like growth factor-binding protein 1 (IGFBP1) using HepaRG (AID 2283508)
Procedure, shortened: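 Read-out is qRT-PCR transcript level normalized to three housekeeping genes, fitted in both directions against 0.5% DMSO. Differentiated HepaRG cells received eight half-log concentrations (top 100 uM) in duplicate for 48 h in serum-free induction medium.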

[14] = read-out: Interleukin 6 (IL6), IL6 (gene 3569); test: LTEA_HepaRG_IL6: Life Technologies and Expression Analysis (LTEA) Assay for Interleukin 6 (IL6) using HepaRG (AID 2283509)
Procedure, shortened: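 qRT-PCR read-out of IL6 transcript, normalized to three housekeeping genes, after 48 h chemical exposure of HepaRG cells; 8-point half-log series, top 100 uM, 0.5% DMSO vehicle. Bidirectional curve fitting against DMSO baseline.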

[15] = read-out: Interleukin 6 Receptor (IL6R), IL6R (gene 3570); test: LTEA_HepaRG_IL6R: Life Technologies and Expression Analysis (LTEA) Assay for Interleukin 6 Receptor (IL6R) using HepaRG (AID 2283510);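 on AC50: differentiated human HepaRG liver cells in serum-free induction medium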
Procedure, shortened: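 In this HepaRG screen, test chemicals act on cells for 48 h at up to 100 uM (eight half-log points, duplicate wells). IL6R expression is quantified by qRT-PCR after normalization to ACTB, GAPDH and POLR2A, with DMSO as baseline.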

[16] = read-out: Potassium channel subfamily K member 1 (KCNK1), KCNK1 (gene 3775); test: LTEA_HepaRG_KCNK1: Life Technologies and Expression Analysis (LTEA) Assay for Potassium channel subfamily K member 1 (KCNK1) using HepaRG (AID 2283511)
Procedure, shortened: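 HepaRG, 48 h exposure, 8-pt half-log series top 100 uM, 0.5% DMSO vehicle, duplicates. Readout: KCNK1 transcript by qRT-PCR (Fluidigm array), housekeeping-normalized; bidirectional curve fit relative to DMSO baseline.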

[17] = read-out: Keratin 19 (KRT19), KRT19 (gene 3880); test: LTEA_HepaRG_KRT19: Life Technologies and Expression Analysis (LTEA) Assay for Keratin 19 (KRT19) using HepaRG (AID 2283512)
Procedure, shortened: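 KRT19 transcript measured by TaqMan qRT-PCR, referenced to three housekeeping genes, after HepaRG cells received test chemicals for 48 h. Eight half-log concentrations, top 100 uM, 0.5% DMSO vehicle; increases and decreases both fitted.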

[18] = read-out: JUN Transcription Factor, JUN (gene 3725); test: LTEA_HepaRG_JUN: Life Technologies and Expression Analysis (LTEA) Assay for JUN Transcription Factor using HepaRG (AID 2283513)
Procedure, shortened: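 Gene-expression endpoint: JUN mRNA (qRT-PCR, normalized to three reference genes) in HepaRG cultures treated 48 h with chemicals, duplicate wells, 100 uM maximum with half-log dilutions; bidirectional fitting relative to 0.5% DMSO.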

[19] = read-out: Lipase C (LIPC), LIPC (gene 3990); test: LTEA_HepaRG_LIPC: Life Technologies and Expression Analysis (LTEA) Assay for Lipase C (LIPC) using HepaRG (AID 2283514)
Procedure, shortened: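 HepaRG, 48 h exposure, 8-pt half-log series from 100 uM in 0.5% DMSO, duplicates. Readout: LIPC mRNA by Fluidigm qRT-PCR, housekeeping-normalized (ACTB/GAPDH/POLR2A). Gain or loss fitted bidirectionally against DMSO baseline.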

Measured: AC50

Chain of Hypoxia-inducible factor 1-alpha (Homo sapiens) (Q16665 whole entry, looked up): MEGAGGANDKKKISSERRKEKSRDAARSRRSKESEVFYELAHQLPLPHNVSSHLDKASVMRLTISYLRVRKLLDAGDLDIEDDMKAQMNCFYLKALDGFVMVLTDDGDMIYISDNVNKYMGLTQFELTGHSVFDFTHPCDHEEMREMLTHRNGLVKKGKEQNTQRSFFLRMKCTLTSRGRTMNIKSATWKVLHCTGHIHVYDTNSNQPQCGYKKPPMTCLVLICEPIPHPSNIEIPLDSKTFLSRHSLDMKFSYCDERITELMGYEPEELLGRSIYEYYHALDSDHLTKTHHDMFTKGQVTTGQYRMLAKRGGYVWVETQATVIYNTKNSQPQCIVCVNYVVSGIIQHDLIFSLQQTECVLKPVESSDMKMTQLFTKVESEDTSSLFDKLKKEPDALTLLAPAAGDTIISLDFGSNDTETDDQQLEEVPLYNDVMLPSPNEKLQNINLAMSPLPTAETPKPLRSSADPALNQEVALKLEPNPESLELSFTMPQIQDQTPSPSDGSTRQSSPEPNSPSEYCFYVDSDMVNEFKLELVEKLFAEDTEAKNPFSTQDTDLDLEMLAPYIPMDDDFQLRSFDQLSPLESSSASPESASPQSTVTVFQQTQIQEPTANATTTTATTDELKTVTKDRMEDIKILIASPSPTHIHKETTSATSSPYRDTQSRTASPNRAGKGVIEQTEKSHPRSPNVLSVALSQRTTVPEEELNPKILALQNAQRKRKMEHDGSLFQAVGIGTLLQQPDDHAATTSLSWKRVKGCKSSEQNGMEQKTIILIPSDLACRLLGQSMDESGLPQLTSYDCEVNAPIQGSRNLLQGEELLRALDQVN

O=C1c2ccccc2C(=O)N1CCc1noc(-c2ccc(CN3CCCCCC3)s2)n1
inactive: all assays above

Cc1cccc2ccccc12
inactive: all assays above

CN(C[C@@H](CC[N+]12CCC(C3CCCCC3)(CC1)CC2)c1ccc(Cl)c(Cl)c1)C(=O)c1cc(C(F)(F)F)cc(C(F)(F)F)c1
inactive: [5]
active: [1] 22.4 µM | [2] 23.4 µM | [3] 34.2 µM | [4] 60.9 µM | [6] 91.2 µM | [7] 15.8 µM | [8] 71.9 µM | [9] 50 µM | [10] 67.4 µM | HGF (gene 3082) 20 µM | [11] 24.1 µM | [12] 12.2 µM | [13] 13.9 µM | [14] 75.6 µM | [15] 78 µM | [16] 15.8 µM | [17] 26.4 µM | [18] 88.5 µM | [19] 15.8 µM

CCOC(=O)O[C@H](C)OC(=O)c1ccc2c(c1)cc(C(=O)NC1CCN(C(C)C)CC1)n2Cc1cc(-c2ccc(Cl)s2)on1
inactive: all assays above

Cc1cc2c(cc1C(F)(F)F)N(C(=O)Nc1ccc(Oc3cccnc3C)nc1)CC2
active: [1] 29.6 µM | [2] 46 µM | [3] 26 µM | [4] 60.7 µM | [8] 80.9 µM | [9] 11.3 µM | [10] 29.2 µM | [19] 46 µM
inactive: all other assays above

CC[C@@H]1C[C@H](N(Cc2cc(C(F)(F)F)cc(C(F)(F)F)c2)C(C)=O)c2cc(C(F)(F)F)ccc2N1C(=O)OC(C)C
active: [1] 9.62 µM | [11] 5.09 µM
inactive: all other assays above

CCCCCCCCCCCC[N+](C)(C)C
inactive: [1] | [4] | [15]
active: [2] 85.8 µM | [3] 93.7 µM | [5] 78 µM | [6] 84.1 µM | [7] 93.9 µM | [8] 80.9 µM | [9] 83.3 µM | [10] 95.9 µM | HGF (gene 3082) 90.1 µM | [11] 77.5 µM | [12] 76.4 µM | [13] 84.2 µM | [14] 77.8 µM | [16] 64.7 µM | [17] 50 µM | [18] 82.8 µM | [19] 89.2 µM

O=C(O)c1ccccc1-n1cc(C(=O)O)c(=O)c2cc(Nc3c(F)cc(F)cc3Cl)c(Cl)cc21
inactive: all assays above

CCN(Cc1cccnc1)C(=O)c1cccc(Cl)c1[C@]1(C)C(=O)N(Cc2ccc(OC)cc2OC)c2ccc(Cl)cc21
active: [1] 14.4 µM | [2] 22.3 µM | [3] 25.8 µM | [4] 22.4 µM | [6] 20.1 µM | [8] 6.92 µM | [10] 21.8 µM | HGF (gene 3082) 21.9 µM | [11] 14.4 µM | [12] 21.2 µM | [13] 17.5 µM | [14] 24.9 µM | [15] 19.9 µM | [16] 15 µM | [17] 27 µM | [19] 19.9 µM
inactive: [5] | [7] | [9] | [18]

c1ccc2ccccc2c1
inactive: all assays above

OC12N=C(c3ccccc3)SC1Cc1cc(Cl)ccc12 (stereo not given)
inactive: [4] | [7] | [8] | [9] | HGF (gene 3082) | [12] | [14] | [16] | [18]
active: [1] 63.2 µM | [2] 9.92 µM | [3] 30 µM | [5] 2.05 µM | [6] 25.1 µM | [10] 20 µM | [11] 13.3 µM | [13] 13 µM | [15] 1.78 µM | [17] 16.5 µM | [19] 17 µM

From PubChem BioAssay (EPA / NIEHS)
